In PubChem BioAssay AID652154 (Broad Institute, 2013):
Values joined by “and” are separate entries in the source; they are usually repeats but may differ in a detail not shown here. Equal values may be shown once. Hit rate of the full screen: of about 360,000 compounds, about 4,200 (1.2%) were called active.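 Rule for the calls: active = mean replicate inhibition at least 60% with every replicate also reaching 60%; inconclusive = only one of the two criteria is met; inactive = mean below 60% and not all replicates reaching 60%.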 Many of the other results were omitted from the sample, so actives are more common in it than they were. A structure can be active in one record and inactive in another.

Assay: PAX8 transcriptional activity inhibition in RMG-I – RMG-I cells, luciferase, single concentration, primary screen (AID 652154);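 note: luciferase light reporting Pax8 driven TPO promoter activity; plate controls were median of neutral control wells for no effect and mitoxantrone controls for full effect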
Settings: RMG-I TPO-luciferase reporter, SteadyGlo, 24 h; at 12.6 µM; stronger effect = higher value

SMILES | inhibition
Cc1onc(-c2ccccc2)c1C(=O)NNC(=S)NC(=O)c1ccc(F)cc1 | 69.8% (active)
C[C@@H]1CCCCO[C@H](CN(C)Cc2ccncc2)[C@H](C)CN([C@H](C)CO)C(=O)c2cc(NC(=O)Nc3ccccc3)ccc2O1 | 18.7% (inactive)
Cc1noc(C)c1S(=O)(=O)Nc1ccc2c(c1)C(=O)N([C@H](C)CO)C[C@@H](C)[C@H](CN(C)C(=O)NC(C)C)OCCCC[C@@H](C)O2 | 16.4% (inactive)
C#Cc1cc(N2CCN(C(=O)c3ccoc3)CC2)n2nc(-c3cccc(Cl)c3)cc2n1 | 107% (active)
Cc1cc(C)n2nc(CNS(=O)(=O)c3c(F)c(F)c(F)c(F)c3F)nc2n1 | 85.5% (active)
COc1ccc(CN(C)C[C@H]2OCCCC[C@@H](C)Oc3ccc(NC(=O)Nc4cccc5ccccc45)cc3C(=O)N([C@H](C)CO)C[C@@H]2C)cc1 | 14.2% (inactive)
CS(=O)(=O)N1CC(=O)N2[C@@H](CO)[C@@H](c3ccc(C#CCC4CCCC4)cc3)[C@@H]2C1 | 0.153% (inactive)
Cc1cc(C(=O)NCCc2ccc(Cl)cc2)c(C)o1 | -114% (inactive)
O=C(N[C@H]1CC[C@@H](CCn2cc(Cc3ccccc3)nn2)O[C@H]1CO)c1cnccn1 | -16.7% (inactive)
O=C(C[C@@H]1C[C@@H]2c3cc(NC(=O)NC4CCCC4)ccc3O[C@@H]2[C@H](CO)O1)NCC(F)(F)F | -19.4% (inactive)
Cc1ccc(OCC(=O)Nc2ccc(N3CCN(C(=O)c4ccco4)CC3)cc2)c(C)c1 | 7.91% (inactive)
Cc1ccc(C(=O)C(=S)N2CCOCC2)cc1 | 67.2% (active)
Cc1ccc(S(=O)(=O)N(C)C[C@@H]2OCCCC[C@@H](C)Oc3ccc(NS(=O)(=O)c4ccc(F)cc4)cc3C(=O)N([C@H](C)CO)C[C@H]2C)cc1 | 65.5% (active)
O=C(O)C(=Cc1ccc([N+](=O)[O-])cc1)CCc1ccccc1 | 8.95% (inactive)
COc1ccccc1NC(=O)N1CCCCN2[C@@H](CO)[C@@H](c3ccc(C#Cc4ccccc4)cc3)[C@@H]2C1 | 109% (active)
Cc1ccccc1OS(=O)(=O)c1cccc([N+](=O)[O-])c1 | -23.3% (inactive)
O=c1[nH]c2cccnc2n(CCNc2ncc(C(F)(F)F)cc2Cl)c1=O | -4.25% (inactive)
Cn1cnc(S(=O)(=O)N2C[C@@H]3N[C@H](C2)C3c2ccc(-c3ccccc3F)cc2)c1 (stereo not given in full) | 77.5% (active) and 26.1% (inactive)
C[C@@H]1CN([C@@H](C)CO)C(=O)Cc2cc(NC(=O)CCN3CCOCC3)ccc2O[C@@H]1CN(C)CC1CC1 | -46.4% (inactive)
O=S(=O)(Cc1ccccc1)N1CCCCN2[C@@H](CO)[C@@H](c3ccc(-c4ccc(F)cc4)cc3)[C@@H]2C1 | 44.5% (inactive)
O=C(C[C@@H]1CC[C@H]2[C@@H](COC[C@@H](O)CN2Cc2nccs2)O1)NCc1ccc(-c2ccccc2)cc1 | 23% (inactive)
COc1ccnc(Oc2ccccc2)c1-c1ncn[nH]1 | 84.6% (active)

SMILES | inhibition
CCN1CCN(CCNC(=O)c2ccc(/C=C3/Sc4ccccc4N(Cc4cccc(C)c4)C3=O)cc2)CC1 | 84.9% (active)
CN1CCN(C(=O)Cn2c(C(F)(F)F)nc3ccccc32)CC1 | 1.81% (inactive)
COc1ccc(S(=O)(=O)N2CCCCN3[C@H](CO)[C@@H](c4ccc(C#CC(C)C)cc4)[C@H]3C2)cc1 | 76.3% (active)
O=C1NC(Cc2ccccc2)c2nc3ccc(Br)cc3c(=O)n2-c2cc3ccccc3cc21 (stereo not given) | 34.1% (inactive)
CCCNC(=O)Nc1ccc2c(c1)OC[C@@H](C)N(CCC)C[C@H](C)[C@@H](OC)CN(C)C2=O | -2.35% (inactive)
CC(=O)c1ccc(S(=O)(=O)NCc2nnnn2-c2ccccc2)cc1 | 3.71% (inactive)
Cc1[nH]c2ccccc2c1C(=O)COC(=O)c1c(-c2ccccc2)noc1C | 20.4% (inactive)
O=C(N[C@H]1CC[C@H](CCn2cc(C3(O)CCCC3)nn2)O[C@H]1CO)C1CC1 | 13.3% (inactive)
C[C@@H]1CN([C@H](C)CO)C(=O)c2cccc(NC(=O)Nc3ccccc3)c2O[C@@H]1CN(C)C(=O)NC1CCCCC1 | 9.31% (inactive)
COc1ccccc1-c1ccc2c(c1)O[C@H](CN(C)C(=O)c1cccnc1)[C@H](C)CN([C@@H](C)CO)S2(=O)=O | -1.96% (inactive)
C[C@H]1CN([C@@H](C)CO)C(=O)c2ccccc2-c2ccccc2CO[C@H]1CN(C)S(=O)(=O)c1ccccc1C#N | -18.2% (inactive)
C[C@@H]1CN([C@H](C)CO)C(=O)c2cc(NC(=O)c3ccncc3)ccc2O[C@@H]1CN(C)C(=O)Nc1ccc(F)cc1 | -12.7% (inactive)
COc1ccc(N2CCN(S(=O)(=O)c3ccc4c(c3)N(C(C)=O)CCO4)CC2)cc1 | 3.96% (inactive)
CN1CCCCN2[C@@H](CO)[C@@H](c3ccc(C4=CCCC4)cc3)[C@@H]2C1 | -5.77% (inactive)
CCOC(=O)C1CCN(S(=O)(=O)c2ccc3c(c2)N(C(C)=O)CCO3)CC1 | 8.01% (inactive)
C[C@@H]1CCCCO[C@H](CN(C)C(=O)NC2CCCCC2)[C@H](C)CN([C@H](C)CO)C(=O)c2cc(NC(=O)Nc3ccc(F)cc3)ccc2O1 | 70.7% (active)
COc1ccccc1-n1c(SCC(=O)Nc2cccc(C(=O)O)c2)nnc1-c1ccccc1O | 19% (inactive)
C[C@H]1CN([C@@H](C)CO)C(=O)c2cccc(NC(=O)c3ccncc3)c2O[C@H]1CN(C)C | -1.05% (inactive)
C[C@@H]1CCCCO[C@H](CN(C)C(=O)Nc2ccc(C(F)(F)F)cc2)[C@H](C)CN([C@H](C)CO)C(=O)c2cc(NC(=O)Nc3ccc(C(F)(F)F)cc3)ccc2O1 | 17.5% (inactive)
COCC(=O)Nc1ccc2c(c1)C(=O)N(C)C[C@@H](OC)[C@@H](C)CN(C(=O)c1ccccc1)[C@@H](C)CO2 | -10.2% (inactive)
Cc1cccc(-c2nc3ccc(C(=O)NCCN4CCN(C)CC4)cc3nc2-c2cccc(C)c2)c1 | 50.9% (inactive)
C[C@H]1CCCCO[C@@H](CN(C)Cc2ccc3c(c2)OCO3)[C@@H](C)CN([C@@H](C)CO)C(=O)c2cc(NC(=O)Nc3ccc(F)cc3)ccc2O1 | 87.4% (active)

SMILES | inhibition
CO[C@H]1CN(C)C(=O)c2ccc(NC(=O)Nc3c(C)noc3C)cc2OC[C@@H](C)NC[C@H]1C | -5.2% (inactive)
C[C@H](CO)N1C[C@H](C)[C@H](CN(C)CC2CC2)Oc2ccc(NC(=O)c3ccncc3)cc2C1=O | -14.7% (inactive)
Cc1ccccc1S(=O)(=O)N1[C@@H](C#N)[C@H](c2ccccc2)[C@@H]1CO | -4.36% (inactive)
CCC(=O)Nc1ccc2c(c1)OC[C@H](C)N(CC1CCOCC1)C[C@@H](C)[C@@H](OC)CN(C)C2=O | 6.07% (inactive)
COCC#Cc1ccc([C@@H]2[C@@H](CO)N3C(=O)CN(C(=O)C4CCOCC4)C[C@@H]23)cc1 | -23.4% (inactive)
CC(=O)N1CC[C@@H]2[C@@H](CO)N(C)c3ccc(-c4ccc(C#N)cc4)cc3[C@@H]21 | -6.97% (inactive)
C[C@H]1CCCCO[C@@H](CN(C)Cc2ccccc2)[C@@H](C)CN([C@@H](C)CO)C(=O)c2cc(NC(=O)Cc3ccccc3)ccc2O1 | -9.52% (inactive)
Cc1cc(C)cc(N(CC(=O)NCCSCc2ccco2)S(C)(=O)=O)c1 | 3.24% (inactive)
COc1ccc(C(=NN)c2ccc(OC)cc2)cc1 | -68% (inactive)
CCOC(=O)c1c(C)[nH]c2c1-c1ccccc1C(=O)C2=O | 107% (active)
Cc1ccc(S(=O)(=O)Nc2ccc3c(c2)C(=O)N([C@H](C)CO)C[C@H](C)[C@@H](CN(C)Cc2ccccc2)OCCCC[C@H](C)O3)cc1 | -7.59% (inactive)
COc1ccc(C#Cc2ccc3c(c2)[C@]2(C(=O)N3)[C@H](c3ccccc3OCCO)N3[C@H](c4ccccc4)[C@H](c4ccccc4)OC(=O)[C@H]3[C@@H]2C(=O)N2CCCCCCC2)cc1 | 0.581% (inactive)
COc1cccc(S(=O)(=O)N2CCCCN3[C@H](CO)[C@H](c4ccc(C#CC5CC5)cc4)[C@H]3C2)c1 | 12.2% (inactive)
C[C@H]1CN([C@@H](C)CO)S(=O)(=O)c2ccc(C3=CCCC3)cc2O[C@H]1CN(C)C(=O)Cc1ccncc1 | 1.78% (inactive)
COc1ccc(S(=O)(=O)Nc2cccc3c2O[C@@H](CN(C)Cc2ccc(-c4ccccc4)cc2)[C@H](C)CN([C@H](C)CO)C3=O)cc1 | -16.5% (inactive)
CCCNC(=O)Nc1ccc2c(c1)C(=O)N(C)[C@@H]1CC[C@@H](CC(=O)NC)O[C@H]1CO2 | -19.9% (inactive)
Cn1cnc(S(=O)(=O)N2C[C@@H]3N[C@H](C2)C3c2ccc(/C=C/c3ccccc3)cc2)c1 (stereo not given in full) | -2.85% (inactive) and -1.61% (inactive)
C[C@@H]1CN([C@@H](C)CO)C(=O)c2cc(NC(=O)NC3CCCCC3)ccc2O[C@@H](C)CCCCO[C@H]1CN(C)Cc1ccccc1 | -10.1% (inactive)
COc1ccc(NC(=O)N(C)C[C@H]2OCCCC[C@H](C)Oc3ccc(NS(=O)(=O)c4ccc(Cl)cc4)cc3C(=O)N([C@@H](C)CO)C[C@H]2C)cc1 | -13.3% (inactive)
N#Cc1c(NC(=O)C2CC(Cl)=CCC2C(=O)O)sc2c1CCCCC2 (stereo not given) | -9.86% (inactive)
C[C@H](CO)N1C[C@H](C)[C@@H](CN(C)Cc2ccc(-c3ccccc3)cc2)Oc2ccc(NC(=O)CCC(F)(F)F)cc2CC1=O | 70.4% (active)
